According to PubChem BioAssay (NCI):
Compounds without any hit were thinned out: in the full panel of roughly 83,000, 20% have a hit.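 Compound tested at a single concentration for 48 hours in 96-well plates; a percent growth value below 10 was scored as active.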 Unmarked numbers belong to inactive results. The source made the active and inactive calls.

Each molecule was assayed on A549/ATCC NSCLC (assay: NCI-60 one-dose screen, 48 h (100 = growth as untreated, 0 = no growth, -100 = all killed)). Details: 10 µM.

| Compound | growth |
| --- | --- |
| COc1ccc(N2N=C(c3ccc4c(c3)OCCO4)CC2c2cccc(NC(=O)CCCNS(=O)(=O)c3ccc(F)cc3)c2)cc1 (centres undefined) | 61.8% |
| COc1cc(/C=N/NC(=O)c2ccc3nc(-c4ccc(Cl)cc4)[nH]c3c2)cc(OC)c1OC | 29.2% |
| O=C(N=Nc1c(O)[nH]c2ccc(Br)cc12)c1ccc2nc(-c3ccccc3)[nH]c2c1 | -24.6% (active) |
| COc1ccccc1[C@H]1C(C(=O)c2ccc(Cl)cc2)C2(N[C@@H]1c1ccccc1)C(=O)Nc1ccc(Cl)cc12 (some centres undefined) | 15.8% |
| O=c1cc(-c2ccccc2)oc2cc(OCCCNCc3ccccc3)cc(O)c12 | 26.2% |
| O=C1Nc2cc(-c3ccc(NC(=O)c4cccs4)cc3)ccc2/C1=C/c1ccc[nH]1 | 81.7% |
| O=C(c1ccc(O)cc1)C1[C@H](c2ccc(Br)cc2)[C@@H](c2ccccc2)NC12C(=O)Nc1ccccc12 (some centres undefined) | 29.5% |
| C=C1CCC2C3(C)COC(c4ccccc4F)OC3CCC2(C)C1C/C=C1/C(=O)OCC1O (centres undefined) | -5.16% (active) |
| C=C1CCC2C3(C)COC(c4c(F)cccc4F)OC3CCC2(C)C1C/C=C1/C(=O)OCC1O (centres undefined) | 10.1% |
| COc1cccc(/C=C2\N=C(C)N(CCc3ccc(S(N)(=O)=O)cc3)C2=O)c1 | 101% |
| C=C1CCC2C3(C)COC(c4cccc(F)c4)OC3CCC2(C)C1CC(O)C1=CCOC1=O (centres undefined) | 80.3% |
| Cn1cc(-c2cc(N)n3nc(-c4c[nH]c5ccc(Br)cc45)cc3n2)c2cccnc21 | -80% (active) |
| C=C1CCC2C3(C)COC(c4c(F)cccc4F)OC3CCC2(C)C1CC(O)C1=CCOC1=O (centres undefined) | 71.9% |
| Brc1ccc(/C=C/c2n(Cc3ccc4ccccc4c3)c3ccccc3[n+]2Cc2ccc3ccccc3c2)cc1 | 10.4% |
| O=C(Nc1ccc(I)cc1)Nc1nc2ccc([N+](=O)[O-])cc2s1 | -91.6% (active) |
| O=C(N/N=C/c1ccc(B(O)O)o1)c1[nH]c2ccc(Br)cc2c1-c1ccccc1 | 31.1% |
| CONC[C@]1(C)C=C2C(=O)[C@](C)(O)C3(CC3)C(C)=C2[C@H]1O | 5.7% (active) |

| Compound | growth |
| --- | --- |
| O=C(Nc1cccc(-c2cn(-c3ccc4oc(=O)ccc4c3)nn2)c1)Nc1cc(C(F)(F)F)cc(C(F)(F)F)c1 | 21.8% |
| CCCCCCCCCCCCCCCCCCCC(=O)NCCc1c[nH]c2ccc(OC(=O)CCCC(=O)OCCOOCCOOCCOOCCOOCCOOCCOOCCOOCCOOCCOOCCOOCCOOCCOC)cc12 | 42.3% |
| COc1ccc(/C(C)=N/N=C2C(=O)N(C)c3ccc(Br)cc32)cc1S(N)(=O)=O | 86.1% |
| N#Cc1c(NC(=O)c2ccc(C(F)(F)F)cc2C(F)(F)F)sc2c1CCC(=O)C2 | 9.8% (active) |
| CNCc1cccc2c1OCCCCCC[C@@](C)(O)CC1(CC1)S(=O)(=O)c1ccc(cc1)-c1cnc(N)c(n1)C(=O)N2 | -79.5% (active) |
| COc1cc(OC(F)(F)F)ccc1C(=O)Nc1sc2c(c1C#N)CCC(=O)C2 | 93.5% |
| Nc1n[nH]c2cccc(C#Cc3cccc(NC(=O)Nc4cc(C(F)(F)F)cc(C(F)(F)F)c4)c3)c12 | -35.3% (active) |
| N#Cc1c(-c2ccc(F)cc2)nc(SCc2ccc([N+](=O)[O-])cc2)nc1N1CCOCC1 | 63.4% |
| CC1=N/C(=C\c2ccc(N(C)C)cc2)C(=O)N1CCc1ccc(S(N)(=O)=O)cc1 | 93.2% |
| CN(CCF)c1ccc(/C=C/C(=O)c2ccc(N)cc2O)cc1 | 68.8% |
| O=C(c1ccc(Cl)cc1)C1[C@H](c2ccccc2Br)[C@@H](c2ccccc2)NC12C(=O)Nc1ccccc12 (some centres undefined) | 20.4% |
| O=C(Nc1cc(Cl)cc(Cl)c1)Nc1cc(Cl)cc(Cl)c1 | 1.01% (active) |
| O=C(c1ccc(O)cc1)C1[C@H](c2ccc(Br)cc2)[C@@H](c2ccccc2)NC12C(=O)Nc1ccc(Br)cc12 (some centres undefined) | 13.4% |
| COc1ccccc1[C@H]1C(C(=O)c2ccc(O)cc2)C2(N[C@@H]1c1ccccc1)C(=O)Nc1ccc(Br)cc12 (some centres undefined) | 32.6% |
| CN1CCN(c2ccc(C(=O)/C=C/c3ccc(C#N)cc3)cc2)CC1 | 76.3% |
| CC(C)(C)Nc1nc2cc(Cl)c(Cl)cc2nc1S(C)(=O)=O | 94.1% |
| COc1cc(/C=C/C(=O)c2cc(OC)c(OC)c(OC)c2)ccc1Oc1nc(Nc2ccc(F)cc2)nc(N(C)C)n1 | -48.3% (active) |
